Inconclusive results are not listed. A call without a number means that no potency is given here. The source made the active and inactive calls. Calls come from the whole dose curve; as a rule, active = well fitted inhibition curve with a large enough effect; inconclusive = small, poorly fitted or top-dose-only effect; inactive = flat fitted curve, though single readings scatter.
Experiments:
Assay in all cases: qHTS profiling for inhibitors of Plasmodium falciparum proliferation (AID 504749); note: nearly all actives have a fitted effect of over 60% in size
Details in all cases: P. falciparum in erythrocytes, SYBR Green DNA, 72 h; series mostly up to 28.7 µM
[1] = system: AA1029
In short: (§1)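 Parasite proliferation within erythrocytes, 72 h exposure. Endpoint: SYBR Green I fluorescence after overnight lysis at room temperature. Controls: 0.29 uM artemisinin, DMSO.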

[2] = system: ATS95
In short: as §1

[3] = system: C2A
In short: as §1

[4] = system: CP211
In short: as §1

[5] = system: CP215
In short: as §1

[6] = system: CP217
In short: as §1

[7] = system: CP250
In short: as §1

[8] = system: CP252
In short: as §1

[9] = system: CP256
In short: as §1

[10] = system: CP265
In short: as §1

[11] = system: CP268
In short: as §1

[12] = system: CP297
In short: as §1

[13] = system: CP315
In short: as §1

[14] = system: CP325
In short: as §1

[15] = system: CP329
In short: as §1

[16] = system: N140
In short: as §1

[17] = system: PAD
In short: as §1

[18] = system: SC27B
In short: as §1

[19] = system: TAB113
In short: as §1

[20] = system: TAB165
In short: as §1
Potency is the fitted concentration of half-maximal effect.

Row | Compound | Potency [1] | Potency [2] | Potency [3] | Potency [4] | Potency [5] | Potency [6] | Potency [7] | Potency [8] | Potency [9] | Potency [10] | Potency [11] | Potency [12] | Potency [13] | Potency [14] | Potency [15] | Potency [16] | Potency [17] | Potency [18] | Potency [19] | Potency [20]
1 | CC(=O)N[C@H]1[C@H](O[C@@H]2c3ccc(c(Cl)c3)Oc3cc4cc(c3O[C@@H]3O[C@H](CO)[C@@H](O)[C@H](O)C3C)Oc3ccc(cc3Cl)C[C@H]3NC(=O)[C@@H](N)c5ccc(O)c(c5)Oc5cc(O)cc(c5)[C@H](NC3=O)C(=O)N[C@H]4C(=O)N[C@H]3C(=O)N[C@@H]2C(=O)N[C@@H](C(=O)O)c2cc(O)cc(O[C@H]4O[C@H](CO)[C@@H](O)C(O)[C@@H]4O)c2-c2cc3ccc2O)O[C@H](CO)[C@@H](O)[C@@H]1O (stereo not given in full) | inactive | inactive | inactive | inactive | inactive | inactive | inactive | inactive | inactive | inactive | inactive | inactive | inactive | inactive | inactive | inactive | inactive | inactive | inactive | inactive
2 | O=C(OC[C@@H]1O[C@@](O)(COC(=O)c2cccnc2)[C@H](OC(=O)c2cccnc2)[C@H]1OC(=O)c1cccnc1)c1cccnc1 | inactive | inactive | inactive | inactive | inactive | inactive | inactive | inactive | inactive | inactive | inactive | inactive | inactive | inactive | inactive | inactive | inactive | inactive | inactive | inactive
3 | C=CCn1c(=O)n(C2OC(CO)C(O)C2O)c2nc(N)[nH]c(=O)c21 (stereo not given) | inactive | inactive | inactive | inactive | inactive | inactive | inactive | inactive | inactive | inactive | inactive | inactive | inactive | inactive | inactive | inactive | inactive | inactive | inactive | inactive
4 | C[C@H]1OC(OC2C(O)[C@@H](O)C(OC3C(O)[C@@H](O)C(O)O[C@@H]3CO)O[C@@H]2CO)[C@H](O)C(O)C1N[C@H]1C=C(CO)[C@@H](O)[C@H](O)C1O (stereo not given in full) | inactive | inactive | inactive | inactive | inactive | inactive | inactive | inactive | inactive | inactive | inactive | inactive | inactive | inactive | inactive | inactive | inactive | inactive | inactive | inactive
5 | CC1OC(OC2CCC3(C)C(CCC4C3CC(O)C3(C)C(C5=CC(=O)OC5)CCC43O)C2)CC(O)C1OC1CC(O)C(OC2CC(O)C(OC3OC(CO)C(O)C(O)C3O)C(C)O2)C(C)O1 (stereo not given) | inactive | inactive | inactive | inactive | inactive | inactive | inactive | inactive | inactive | inactive | inactive | inactive | inactive | inactive | inactive | inactive | inactive | inactive | inactive | inactive
6 | CC(=O)NC1[C@H]([C@H](O)[C@H](O)CO)OC(C(=O)O)=C[C@H]1N=C(N)N (stereo not given in full) | inactive | inactive | inactive | inactive | inactive | inactive | inactive | inactive | inactive | inactive | inactive | inactive | inactive | inactive | inactive | inactive | inactive | inactive | inactive | inactive
7 | NC[C@@H]1O[C@H](OC2[C@@H](CO)O[C@@H](OC3[C@H](O)[C@H](N)C[C@H](N)[C@H]3OC3O[C@H](CO)[C@@H](O)[C@H](O)[C@@H]3N)[C@H]2O)C(N)[C@H](O)[C@@H]1O (stereo not given in full) | inactive | inactive | inactive | inactive | inactive | inactive | inactive | inactive | inactive | inactive | inactive | inactive | inactive | inactive | inactive | inactive | inactive | inactive | inactive | inactive
8 | CC1OC(OCC2OC(Oc3c(-c4ccc(OCCO)c(OCCO)c4)oc4cc(OCCO)cc(O)c4c3=O)C(O)C(O)C2O)[C@@H](O)C(O)C1O (stereo not given in full) | inactive | inactive | inactive | inactive | inactive | inactive | inactive | inactive | inactive | inactive | inactive | inactive | inactive | inactive | inactive | inactive | inactive | inactive | inactive | inactive
9 | COc1cccc(OC)c1C(=O)NC1C(=O)N2C1SC(C)(C)C2C(=O)O (stereo not given) | inactive | inactive | inactive | inactive | inactive | inactive | inactive | inactive | inactive | inactive | inactive | inactive | inactive | inactive | inactive | inactive | inactive | inactive | inactive | inactive
10 | CCC(C(=O)O)C1OC(C(C)C(O)C(C)C(=O)C(CC)C2OC3(C=CC(O)C4(CCC(C)(C5CCC(O)(CC)C(C)O5)O4)O3)C(C)CC2C)C(C)CC1C (stereo not given) | 0.158 µM (active) | 0.178 µM (active) | 0.126 µM (active) | 0.0675 µM (active) | 0.0601 µM (active) | 0.178 µM (active) | 0.199 µM (active) | 0.141 µM (active) | 0.199 µM (active) | 0.224 µM (active) | 0.0757 µM (active) | 0.135 µM (active) | 0.0338 µM (active) | 0.0849 µM (active) | 0.0953 µM (active) | 0.141 µM (active) | 0.224 µM (active) | 0.0891 µM (active) | 0.0794 µM (active) | 0.158 µM (active)
11 | CC12C=CC(=O)C=C1[C@@H](F)CC1C2C(O)CC2(C)C1CC[C@]2(O)C(=O)CO (stereo not given in full) | inactive | inactive | inactive | inactive | inactive | inactive | inactive | inactive | inactive | inactive | inactive | inactive | inactive | inactive | inactive | inactive | inactive | inactive | inactive | inactive
12 | CC1CCC(C(C)C)C(O)C1 (stereo not given) | inactive | inactive | inactive | inactive | inactive | inactive | inactive | inactive | inactive | inactive | inactive | inactive | inactive | inactive | inactive | inactive | inactive | inactive | inactive | inactive
13 | NC(C(=O)O)c1ccc(O)cc1 (stereo not given) | inactive | inactive | inactive | inactive | inactive | inactive | inactive | inactive | inactive | inactive | inactive | inactive | inactive | inactive | inactive | inactive | inactive | inactive | inactive | inactive
14 | C[S+](C)CC[C@H](N)C(=O)O | inactive | inactive | inactive | inactive | inactive | inactive | inactive | inactive | inactive | inactive | inactive | inactive | inactive | inactive | inactive | inactive | inactive | inactive | inactive | inactive
15 | C=CC1CN2CCC1CC2[C@@H](O)c1ccnc2ccc(OC)cc12 (stereo not given in full) | 0.282 µM (active) | 0.251 µM (active) | 0.891 µM (active) | 0.675 µM (active) | 0.478 µM (active) | 0.501 µM (active) | 0.891 µM (active) | 0.355 µM (active) | 0.891 µM (active) | 0.355 µM (active) | 0.536 µM (active) | 0.757 µM (active) | 0.953 µM (active) | 0.478 µM (active) | 0.953 µM (active) | 0.316 µM (active) | 0.251 µM (active) | 0.891 µM (active) | 0.355 µM (active) | 0.251 µM (active)
16 | O=C1[C@@H]2C[C@@H]3C[C@H]1C[C@@](O)(C3)C2 | inactive | inactive | inactive | inactive | inactive | inactive | inactive | inactive | inactive | inactive | inactive | inactive | inactive | inactive | inactive | inactive | inactive | inactive | inactive | inactive
17 | O=C1C(I)=CC(=C(c2cc(I)c(O)c(I)c2)c2ccccc2C(=O)O)C=C1I | inactive | inactive | inactive | inactive | inactive | inactive | inactive | inactive | inactive | inactive | inactive | inactive | inactive | inactive | inactive | inactive | inactive | inactive | inactive | inactive
18 | CC(=O)OCC(=O)[C@@]1(O)CCC2C3C[C@H](C)C4=CC(=O)C=CC4(C)C3C(O)CC21C (stereo not given in full) | inactive | inactive | inactive | inactive | inactive | inactive | inactive | inactive | inactive | inactive | inactive | inactive | inactive | inactive | inactive | inactive | inactive | inactive | inactive | inactive
19 | Cc1cn([C@H]2CC(F)[C@@H](CO)O2)c(=O)[nH]c1=O (stereo not given in full) | inactive | inactive | inactive | inactive | inactive | inactive | inactive | inactive | inactive | inactive | inactive | inactive | inactive | inactive | inactive | inactive | inactive | inactive | inactive | inactive
20 | CC1(C)SC2C(NC(=O)C(C(=O)O)c3ccccc3)C(=O)N2C1C(=O)O (stereo not given) | inactive | inactive | inactive | inactive | inactive | inactive | inactive | inactive | inactive | inactive | inactive | inactive | inactive | inactive | inactive | inactive | inactive | inactive | inactive | inactive
21 | CC(O)C1CCC2C3CCC4CC(O)CCC4(C)C3CCC12C (stereo not given) | inactive | inactive | inactive | inactive | inactive | inactive | inactive | inactive | inactive | inactive | inactive | inactive | inactive | inactive | inactive | inactive | inactive | inactive | inactive | inactive
22 | CC(=O)OCC(=O)[C@@]1(O)CCC2C3CCC4=CC(=O)C=CC4(C)C3C(O)C[C@]21C (stereo not given in full) | inactive | inactive | inactive | inactive | inactive | inactive | inactive | inactive | inactive | inactive | inactive | inactive | inactive | inactive | inactive | inactive | inactive | inactive | inactive | inactive
23 | C[C@H]1[C@@H](OC(=O)CCC(=O)O)OC2OC3(C)CC[C@H]4[C@H](C)CC[C@@H]1[C@@]24OO3 (stereo not given in full) | 0.0063 µM (active) | 0.005 µM (active) | 0.0032 µM (active) | 0.0048 µM (active) | 0.0054 µM (active) | 0.0071 µM (active) | 0.0045 µM (active) | 0.005 µM (active) | 0.0071 µM (active) | 0.0025 µM (active) | 0.0054 µM (active) | 0.0048 µM (active) | 0.012 µM (active) | 0.006 µM (active) | 0.0076 µM (active) | 0.0032 µM (active) | 0.0056 µM (active) | 0.005 µM (active) | 0.002 µM (active) | 0.0018 µM (active)
